rCAG binder – r(CAG) repeat RNA binding. TO-PRO-1 dye displacement fluorescence. inhibition, % at 3 µM. actives 1.3% (n = 370,000). AID 651821;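 active = inhibition above the plate cutoff, the mean of all test compounds on that plate plus 3 SD, cut at about 35% in these data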;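 note: 0% = DMSO alone and 100% = 100 µM mitoxantrone as full dye displacement; higher means more dye released from RNA so lower well fluorescence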
NR3A LBD binder – modulates the human NR3A ligand-binding domain | NR3A LBD differential scanning fluorimetry, Tm shift; 0% = protein alone, 100% = glycine-bound protein | actives 2.5% (n = 340,000) | Tm shift relative to glycine control, % at 25 µM;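 active = melting temperature shift of at least 10% of the positive control shift, at one fixed dose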
FAS TE block – blocks the thioesterase domain of human fatty acid synthase | actives 0.67% (n = 360,000) | recombinant FAS-TE, OMFH fluorogenic substrate, fluorescence endpoint | P49327 | AID 602261 | inhibition, % at 15 µM;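 active = compounds whose normalised, plate-corrected inhibition of enzyme fluorescence in the single-dose primary screen is 50% or more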;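 note: 0% = DMSO with enzyme and 100% = substrate without enzyme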
Target sequence (P49327 whole entry, looked up, the tested form may be a part): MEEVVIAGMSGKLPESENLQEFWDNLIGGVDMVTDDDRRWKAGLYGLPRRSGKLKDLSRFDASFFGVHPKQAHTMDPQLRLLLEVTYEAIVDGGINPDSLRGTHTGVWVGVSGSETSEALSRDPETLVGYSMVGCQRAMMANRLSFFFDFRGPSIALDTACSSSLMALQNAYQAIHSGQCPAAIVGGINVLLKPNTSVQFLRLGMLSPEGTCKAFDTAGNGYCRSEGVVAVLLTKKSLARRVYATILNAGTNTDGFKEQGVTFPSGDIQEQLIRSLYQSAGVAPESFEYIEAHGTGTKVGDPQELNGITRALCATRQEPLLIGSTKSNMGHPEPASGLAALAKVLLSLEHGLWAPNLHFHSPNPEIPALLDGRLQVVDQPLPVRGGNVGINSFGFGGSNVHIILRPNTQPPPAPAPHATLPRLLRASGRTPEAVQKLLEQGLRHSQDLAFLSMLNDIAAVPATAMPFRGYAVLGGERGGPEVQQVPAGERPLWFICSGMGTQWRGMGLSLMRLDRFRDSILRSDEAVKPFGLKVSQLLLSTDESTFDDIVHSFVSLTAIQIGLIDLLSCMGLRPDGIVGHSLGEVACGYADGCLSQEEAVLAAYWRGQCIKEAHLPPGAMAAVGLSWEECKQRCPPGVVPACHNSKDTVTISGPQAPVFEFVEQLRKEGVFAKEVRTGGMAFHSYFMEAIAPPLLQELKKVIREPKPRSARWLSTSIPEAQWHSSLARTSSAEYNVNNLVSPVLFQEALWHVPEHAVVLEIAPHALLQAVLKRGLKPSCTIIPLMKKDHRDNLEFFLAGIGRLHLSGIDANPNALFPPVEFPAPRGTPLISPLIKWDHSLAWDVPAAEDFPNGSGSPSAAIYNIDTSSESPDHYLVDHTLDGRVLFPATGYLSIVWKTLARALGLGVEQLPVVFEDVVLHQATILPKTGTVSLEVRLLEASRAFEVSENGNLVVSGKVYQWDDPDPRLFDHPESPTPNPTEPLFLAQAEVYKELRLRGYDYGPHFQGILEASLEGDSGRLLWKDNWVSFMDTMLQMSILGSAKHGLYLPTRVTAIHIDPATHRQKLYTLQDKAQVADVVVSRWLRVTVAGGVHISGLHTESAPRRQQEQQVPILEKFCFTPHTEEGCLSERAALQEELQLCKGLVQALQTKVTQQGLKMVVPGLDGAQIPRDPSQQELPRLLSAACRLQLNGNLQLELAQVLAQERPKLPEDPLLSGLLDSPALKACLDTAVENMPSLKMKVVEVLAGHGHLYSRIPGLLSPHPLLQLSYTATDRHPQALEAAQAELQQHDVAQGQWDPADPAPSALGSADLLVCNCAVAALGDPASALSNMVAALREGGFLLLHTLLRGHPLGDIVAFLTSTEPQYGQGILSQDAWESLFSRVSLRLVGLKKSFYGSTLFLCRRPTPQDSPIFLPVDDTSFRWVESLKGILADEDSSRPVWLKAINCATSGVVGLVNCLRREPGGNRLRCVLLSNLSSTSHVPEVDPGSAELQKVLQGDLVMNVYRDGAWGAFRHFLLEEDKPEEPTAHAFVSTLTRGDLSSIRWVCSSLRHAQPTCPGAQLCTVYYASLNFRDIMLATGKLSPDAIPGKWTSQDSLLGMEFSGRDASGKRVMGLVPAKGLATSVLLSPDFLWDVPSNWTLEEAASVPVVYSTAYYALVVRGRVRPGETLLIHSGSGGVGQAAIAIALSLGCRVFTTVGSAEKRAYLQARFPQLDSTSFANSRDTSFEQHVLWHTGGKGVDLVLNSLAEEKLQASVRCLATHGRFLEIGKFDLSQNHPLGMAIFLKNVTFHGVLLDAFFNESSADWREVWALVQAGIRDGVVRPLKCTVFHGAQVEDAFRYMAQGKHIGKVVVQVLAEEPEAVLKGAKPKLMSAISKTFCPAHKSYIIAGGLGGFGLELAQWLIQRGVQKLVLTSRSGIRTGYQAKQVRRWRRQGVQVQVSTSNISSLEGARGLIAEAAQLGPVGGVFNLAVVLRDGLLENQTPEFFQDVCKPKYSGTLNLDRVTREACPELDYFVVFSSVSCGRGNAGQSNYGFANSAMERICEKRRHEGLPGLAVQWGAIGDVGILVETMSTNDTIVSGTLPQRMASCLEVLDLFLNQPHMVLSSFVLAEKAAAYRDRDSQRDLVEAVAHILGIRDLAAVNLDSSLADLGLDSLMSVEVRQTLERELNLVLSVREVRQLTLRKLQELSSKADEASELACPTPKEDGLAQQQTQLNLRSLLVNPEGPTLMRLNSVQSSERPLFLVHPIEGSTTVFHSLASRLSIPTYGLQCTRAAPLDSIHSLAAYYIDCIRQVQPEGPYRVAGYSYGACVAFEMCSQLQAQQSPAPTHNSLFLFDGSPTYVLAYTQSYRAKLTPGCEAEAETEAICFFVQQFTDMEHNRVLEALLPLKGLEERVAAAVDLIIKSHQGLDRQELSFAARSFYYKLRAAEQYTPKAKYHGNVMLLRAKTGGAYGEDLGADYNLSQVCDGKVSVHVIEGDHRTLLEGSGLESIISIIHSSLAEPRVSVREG
MPTP block – permeability transition pore inhibition | isolated mouse mitochondria, Ca2+ swelling absorbance, 30 min | inhibition, % at 10 µM | actives 1.4% (n = 360,000) | AID 602449;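 active = inhibition of 50% or more, scaled per plate between neutral and stimulator controls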;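 note: 0% = DMSO wells given calcium and 100% = 1 mM EGTA wells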
Myeloid diff MLP – promotes myeloid progenitor differentiation; ER-HoxA9 myeloid progenitors, lysozyme-GFP differentiation, flow cytometry; calls only at 10 µM; actives 1% (n = 360,000);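 active = normalized GFP-positive differentiation at or above the plate's own cutoff, the solvent-only control mean plus 3 SD; inconclusive = no clear call, values can overlap the other calls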;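 note: cells exposed to compound for four days before flow analysis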
MPTP counter – mitochondrial membrane potential, counter-screen. shares compounds with MPTP block. isolated mitochondria, Rhodamine 123 fluorescence. inhibition, % at 10 µM. actives 78% (n = 5,000). AID 624504; in the data active = inhibition above about 22%;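 note: 0% = DMSO vehicle and 100% = positive control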
MPTP swell DR – dose response confirmation of mitochondrial permeability transition pore inhibitors; shares compounds with MPTP block; isolated mitochondria swelling, absorbance; IC50, µM; actives 58% (n = 780); AID 651561; in the data active = IC50 below about 20 µM
MPTP cs DR – active in counter-screen for permeability transition pore inhibitors; shares compounds with MPTP block; isolated mitochondria counterscreen, fluorescence read-out; IC50, µM; actives 49% (n = 780); in the data active = IC50 below about 80 µM
Active calls of the source: *; i = inactive; u = inconclusive; x = no result given; + = active, no number. Compounds with a hit are over-represented: about 5.7% of the library has one in this group of screens.

SMILES	rCAG binder	NR3A LBD binder	FAS TE block	MPTP block	Myeloid diff MLP	MPTP counter	others
O=C(CCNC(=O)N1CC(=O)Nc2ccccc21)NCc1ccc(Cl)cc1	-1	x	-6	-1	i	x
O=C(CSc1nnc(SCc2ccccc2)s1)N/N=C/c1c[nH]c2ccccc12	6	-3	3	0	i	x
O=C(CN1CCN(S(=O)(=O)c2ccc(Cl)cc2)CC1)NC1CC1	-2	-4	-2	2	i	x
COc1ccc(-c2csc(NC(=S)NC(=O)/C=C/c3ccc(C(C)C)cc3)n2)cc1OC	9	3	24	3	i	x
CCOc1ccc(C(=O)Nc2sc3c(c2C(=O)OC)CC(C)(C)NC3(C)C)cc1	1	-1	2	85*	u	2	MPTP swell DR=20*;MPTP cs DR=>80
Cc1ccc(NC(=O)Nc2nnc(Cc3ccc([N+](=O)[O-])cc3)s2)cc1C	26	25*	-6	86*	i	63*
C=CCN1C(=O)/C(=C2/Sc3ccccc3N2CC)SC1=S	3	-6	-6	1	i	x
CCn1nccc1C(=O)Nc1cc(Cl)cc(Cl)c1	-1	-7	6	66*	i	75*
O=C(C1=C(O)C(=O)N(CC2CCCO2)C1c1ccc(Cl)cc1Cl)c1ccco1 (centres undefined)	11	-2	7	5	i	x
Cn1ccnc1SCc1cc(=O)[nH]c2ccccc12	-2	0	-9	87*	i	87*
Cc1cc(C)cc(NC(=S)Nc2ccc(Cl)c(Cl)c2)c1	6	22*	25	103*	i	89*
Cc1cc(C)cc(NC(=O)Cn2nnc(C(=O)NCc3ccc4c(c3)OCO4)c2N)c1	1	-10	-7	4	i	x
COC(=O)Cc1ccc(NC(=S)NCCSc2ccc(Cl)cc2)cc1	2	-2	25	63*	i	77*
Cc1onc(-c2ccccc2)c1C(=O)OCC(=O)Nc1ccc2c(c1)OCO2	-1	-2	8	3	i	x
COc1ccc(C2C(C(=O)c3ccco3)=C(O)C(=O)N2CCOCCO)cc1OC (centres undefined)	9	1	-3	-1	i	x
COc1ccccc1CNc1nc(NCCOc2ccccc2Cl)c2sccc2n1	3	x	16	50*	i	92*
CC(=O)c1sc(N/N=C\c2ccc(N(C)C)cc2)nc1C	13	-15	0	1	i	x
Cc1ccn2cc(-c3cnoc3C)nc2c1	0	5	-4	-2	i	x
Cc1cc(C(=O)CSc2nc(N)cc(=O)[nH]2)c(C)n1-c1ccc(OC(F)F)cc1	3	-1	3	98*	i	89*
COc1ccc(OCC(=O)Nc2nc3c(s2)CCCC3)cc1	0	-1	-13	-1	i	x
Cc1cccc(NC(=O)c2nc[nH]c2C(=O)N(C)CCO)c1	1	x	x	x	x	x
CC(=O)c1ccc(NC(=S)NCc2ccc(Cl)cc2Cl)cc1	11	16*	21	95*	i	94*
COc1ccc(CN2CCN(C(=O)c3ccccc3C(=O)c3ccccc3)CC2)cc1F	3	x	5	0	i	x
COc1cccc(OCCn2cc(C(C)=O)c3ccccc32)c1	1	1	14	61*	i	56*
Cc1cc2nc3ccc(=[N+](C)C)cc-3sc2cc1N	x	0	2	63*	u	37*
SMILES	rCAG binder	NR3A LBD binder	FAS TE block	MPTP block	Myeloid diff MLP	MPTP counter	others
CCOC(=O)CNc1nnc(SCC(=O)OCC)[nH]c1=O	6	1	36	58*	i	-4	MPTP swell DR=>100;MPTP cs DR=>80
O=C1OC(c2ccccc2)(c2cc(Br)ccc2O)c2ccccc21 (centres undefined)	11	3	10	76*	i	97*
Cc1cc(=O)[nH]c(SCC(=O)C23CC4CC(CC(C4)C2)C3)c1C#N	31	-9	18	85*	i	84*
O=S(=O)(c1ccccc1)c1nc(Nc2cccc(O)c2)sc1Cl	9	11*	8	54*	i	39*
Clc1ccc2c(c1)C(N1CCNCC1)Cc1ccccc1S2 (centres undefined)	x	-2	-91	83*	i	-7
CCOc1cc(CNCCCN2CCOCC2)cc(Br)c1OCc1ccccc1Cl	-7	1	-1	100*	x	-4
Cc1cccc(NC(=O)C2CCCC2)c1	-4	-1	-12	0	i	x
C/C(=N/NC(=O)CN1CCN(Cc2ccccc2Cl)CC1)c1cccc(O)c1	0	x	x	x	x	x
Clc1ccc(Cl)c(-c2nc(-c3ccncc3)no2)c1	-1	1	-3	4	i	x
Cc1ccc(NC(=O)c2cc(NC(=O)CCC(=O)O)ccc2N2CCCCC2)cc1	11	0	-5	-4	i	x
Cc1ccc(S(=O)(=O)NC(=O)c2cc(C)n(-c3ccc(N(C)C)cc3)c2C)cc1	28	4	-7	85*	i	91*
CC(C)COc1ccc(CNC(=S)Nc2ccccc2)cc1Cl	2	15*	18	74*	i	86*
CCOC(=O)c1sc(NC(=O)Nc2ccccc2F)nc1C	11	-5	-3	58*	i	68*
Cc1nnc(SCC(=O)Nc2sc3c(c2C#N)CCCC3)[nH]c1=O	30	1	-26	-1	i	x
COCCCNC(=S)N1CCN(c2nc(-c3ccc(Cl)cc3)cs2)CC1	4	x	23	76*	i	78*
N=c1oc2cc(O)ccc2cc1C(=O)Nc1ccc(Br)cc1	11	-2	3	61*	i	78*
COc1ccc(CN2C[C@H](COCc3ccccc3)Oc3cccc(Oc4ccc(C(C)C)cc4)c3S2(=O)=O)cc1	6	x	x	x	x	x
CCOC(=O)C1(CCOc2ccccc2)CCN(Cc2ccc(COC)o2)CC1	-10	-1	-1	61*	i	3	MPTP swell DR=19*;MPTP cs DR=37*
C[C@H](O)[C@@H]1C(=O)N2CCc3c([nH]c4cccc(-c5ccccc5)c34)[C@@H]2C[C@@H]1N(C)C(=O)Nc1ccccc1	8	x	x	x	x	x
O=S1(=O)CC2c3ccccc3CCN2CN1Cc1ccc(F)cc1 (centres undefined)	0	x	x	x	x	x
COc1ccc(NC(=O)COC(=O)c2cc(C)oc2C)cc1OC	2	1	-2	0	i	x
CCOc1cc(CNC2CCCC2)cc(Cl)c1OCc1ccccc1	4	-1	-14	68*	i	-3	MPTP swell DR=3.1*;MPTP cs DR=49*
CC(=O)Oc1ccc(N2C(=O)C3C4C=CC(C5CC45)C3C2=O)cc1[N+](=O)[O-] (centres undefined)	0	-6	-7	0	i	x
Cc1cccc(Cn2nc(C(C)(C)C)cc2C(=O)Nc2ccc(F)cc2)c1	-2	0	47	83*	i	87*

From PubChem
